# Screens: PubChem, National Center for Advancing Translational Sciences (NCATS)
# Only some compounds are listed: those with a hit (about 19% of all), similar ones and a draw of the others.
# KB-V1 cytotox: KB-V1 MDR subline cytotoxicity; KB-V1 MDR cells viability, CellTiter-Glo, 72 h; Potency, µM (highest dose often 46.1 µM), hits mostly cytotoxic; actives 3.4% (n = 400,000); also: nearly all actives have a fitted effect of over 60% in size
#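 Cells of the MDR subline KB-V1 are plated, dosed with compound at multiple concentrations, and incubated 72 h at 37 degrees C; CellTiter-Glo is then added and luminescence read after 10 min.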
# TDP1 cell CPT: DT40-hTDP1 cell growth loss with CPT | Potency, µM (series often up to 46.2 µM), inactives show at the top dose activity change, negative = growth inhibition, hits mostly inhibitors | chicken DT40 Tdp1-/-;hTDP1 cells + 20 nM CPT, ATP luminescence, 48 h | actives 12% (n = 420,000); also: nearly all actives have a fitted effect of over 55% in size
#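 Chicken DT40 Tdp1-/- cells complemented with human TDP1, 400 cells/well, exposed to compounds plus 20 nM camptothecin for at least 48 h at 37 C; viability read as ATP content by CellTiter-Glo luminescence.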
# HT1080NT lethal: kills 2HG-producing HT-1080-NT fibrosarcoma cells | HT-1080-NT fibrosarcoma viability, CellTiter-Glo ATP luminescence, 48 h | Potency, µM (titrated, usually from 46.1 µM), inactives show at the highest dose activity, negative = less viability, usual class: cytotoxic | actives 1.6% (n = 360,000);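 also: NT is the 2HG producing partner of a matched IDH1 knockdown line; 0% = DMSO-treated cells and -100% = media-only wells without cells; nearly all actives have a fitted effect of over 55% in size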
#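 750 cells/well, RPMI + 5% FBS; 2 h settle, compound pin-transfer, 48 h at 37 degrees C. CellTiter-Glo 10 min RT, luminescence. Normalized to DMSO and media-only wells.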
# KB-3-1 cytotox: kills parental KB-3-1 adenocarcinoma cells | Potency, µM (titrated, usually from 46.1 µM), most hits filed as cytotoxic | actives 1.4% (n = 400,000) | AID 1347075 | KB-3-1 viability, CellTiter-Glo ATP luminescence, 72 h; also: nearly all actives have a fitted effect of over 60% in size
#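 Viability of parental KB-3-1 cells, measured by CellTiter-Glo luminescence, followed a 72 h incubation at 37 °C with pinned compounds in phenol-red-free DMEM containing 10% FBS.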
# TDP1 cell noCPT: qHTS for Inhibitors of human tyrosyl-DNA phosphodiesterase 1 (TDP1): qHTS in cells in absence of CPT; DT40 Tdp1-/- hTDP1 cells, no CPT, ATP luminescence, 48 h; Potency, µM (highest dose often 46.2 µM), without a hit: at the highest dose activity change, negative = growth inhibition, hits mostly inhibitors; actives 15% (n = 420,000); AID 686978, 2013; also: nearly all actives have a fitted effect of over 55% in size
#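 Growth of hTDP1-complemented DT40 Tdp1-knockout cells is measured by ATP luminescence after at least 48 hr compound exposure at 37 °C, with DMSO substituting for the 20 nM CPT used in the parallel screen.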
# HT1080 IDH1KD tx: HT-1080 IDH1 knockdown cell toxicity (counter line); HT-1080 IDH1 knockdown viability, ATP luminescence, 48 h; Potency, µM (titrated, usually from 46.1 µM), for inactives: top-dose activity, negative = toxicity, hits mostly cytotoxic; actives 2% (n = 360,000); AID 686971;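 also: 0% = DMSO wells and -100% = cell-free medium wells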
#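 IDH1KD HT-1080 cells, 750/well, RPMI + 5% FBS; compound pinned after 2 h settling; 48 h, 37 °C; CellTiter-Glo luminescence; % activity normalised to DMSO and no-cell wells; curves fitted, classed by r2 and efficacy.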
# * marks the source's active call; other numbers are inactive results; i = inactive; ? = inconclusive; · = no result given. Calls follow the shape of the dose curve; as a rule, active = well fitted curve in the direction sought with a large enough effect; inconclusive = small, poorly fitted or top-dose-only effect, or another doubt; inactive = no such curve, though single readings can be large; an effect the other way counts as inactive or inconclusive. Unless noted, % is scaled to controls: 0 for no effect and ±100 for the full control effect; potency is read from the fitted curve at half-maximal effect.
SMILES,KB-V1 cytotox,TDP1 cell CPT,HT1080NT lethal,KB-3-1 cytotox,TDP1 cell noCPT,HT1080 IDH1KD tx
O=C(COC(=O)C1=COCCO1)Nc1cc(C(F)(F)F)ccc1Cl,i,-25%,13%,i,-1%,12%
C/C(=N\NC(N)=O)c1ccc(Cl)cc1,12µM*,-1%,-2%,?,-1%,0%
Cc1ccc(-n2ncc3c(NCc4ccccc4)ncnc32)cc1Cl,i,?,·,i,?,·
COc1cc(/C=N/N(C)C)cc(Br)c1O,i,-2%,-11%,?,1%,2%
COc1ccc(-n2cnc3cc(NS(=O)(=O)c4ccccc4)ccc32)cc1,?,?,?,i,21µM*,?
C/C=C\C=C\C(=O)Nc1cccc(C2=NOC3(C2)C[C@H](C(N)=O)N(C(=O)c2ccccc2C(=O)c2ccccc2)C3)c1 (stereo partly drawn),i,?,-12%,i,16µM*,-12%
Nc1nc(NCCc2ccccc2)nc(NCCO)c1[N+](=O)[O-],i,-12%,-2%,i,-21%,-7%
O=c1oc(-c2cccs2)nc2c1cnn2-c1ccccc1,i,?,3%,i,?,1%
Cc1cnc(C(=O)OCC(=O)Nc2cc(Cl)ccc2C#N)cn1,i,6%,-2%,?,-10%,14%
COc1ccc(-n2c(C)nn(C)c2=O)cc1,i,-3%,2%,i,?,17%
CCOC(=O)c1ccccc1NC(=O)CSc1nc(=O)[nH]c2c1CCC2,·,0%,·,·,-10%,·
CCNC(=O)N1C[C@H]2CON(C)[C@H]2C[C@H]1c1ccccc1Br,i,-11%,5%,i,-23%,21%
CN(C)/C=N/c1ncc(-c2ncc(C(F)(F)F)cc2Cl)cn1,10µM*,7%,15%,?,-8%,12%
O=C(COc1ccc2c(c1)C(=O)CC1(CCCCC1)O2)NCc1ccccc1,i,?,-6%,i,21µM*,0%
COc1ccc(NC(C)C(=O)N/N=C/c2ccccc2OCc2cccc(Br)c2)cc1 (stereo not drawn),?,?,-27%,23µM*,?,-18%
Cc1ccc(NC(=O)COC(=O)Cc2ccc(Br)cc2)cc1S(=O)(=O)N1CCOCC1,i,-1%,13%,i,-12%,21%
Cc1cc(C)cc(OCCn2c(CCNC(=O)C3CCCCC3)nc3ccccc32)c1,i,?,·,i,?,·
Cc1ncoc1C(=O)N1CCCC(CCC(=O)NCc2ccccc2F)C1 (stereo not drawn),?,?,?,?,21µM*,-11%
CCc1ccc2nc3nc(C)cc(C)c3c(N)c2c1,21µM*,?,?,i,11µM*,13µM*
C=CCN(CC=C)Cc1cc(=O)oc2cc(C)c(Cl)cc12,i,?,10%,i,?,3%
O=C(C1CN(C(=O)c2cc3cc(Cl)ccc3o2)c2ccccc2O1)N1CCCCC1 (stereo not drawn),21µM*,?,0%,?,?,-15%
CCOc1ccc(NC(=O)Nc2cccs2)cc1,i,10µM*,-18%,i,18µM*,-25%
CCOC(=O)c1sc(NC(=O)CSc2n[nH]c(-c3ccc(Cl)cc3Cl)n2)c(C#N)c1C,?,?,2%,?,16µM*,0%
COc1cc(OC)cc(-c2nc3n(n2)C(c2ccccc2F)C(C(=O)Nc2cccnc2)=C(C)N3)c1 (stereo not drawn),?,?,·,i,?,·
C/C=C/C=C\C(=O)Nc1cccc(C2=NOC3(C2)C[C@@H](C(N)=O)N(C(=O)c2cc([N+](=O)[O-])cc([N+](=O)[O-])c2C)C3)c1 (stereo partly drawn),i,16µM*,1%,i,?,-3%
SMILES,KB-V1 cytotox,TDP1 cell CPT,HT1080NT lethal,KB-3-1 cytotox,TDP1 cell noCPT,HT1080 IDH1KD tx
COC(=O)c1cn(C(=O)/C=C/c2ccc(OC)c(OC)c2)c2ccccc12,i,?,-22%,i,16µM*,?
Cc1ccc(C(=O)Nc2ccc3c4c(cccc24)CC3)cc1[N+](=O)[O-],i,?,18%,i,?,9%
CCn1c2ccccc2c2cc(/C=N/n3cnnc3)ccc21,i,18µM*,?,i,-30%,-18%
CCOC(=O)c1ccccc1NC(=O)c1cn(-c2ccc(C)c(C)c2)c(=O)c2ccccc12,?,21µM*,-4%,i,?,-2%
Cc1cccc(N(Cc2ccccc2)C(=O)c2ccc(F)c(S(=O)(=O)N3CCOCC3)c2)c1,i,?,6%,i,?,2%
COc1ccccc1CNS(=O)(=O)c1cnc(N)nc1,·,1%,·,·,-6%,·
COc1ccc(CNC(=O)CSc2nnc3c(n2)[nH]c2ccc(C)cc23)cc1,i,2%,1%,i,6%,3%
Clc1ccc(-c2nnn3c2nc(N2CCCCC2)c2ccccc23)cc1,i,1%,·,i,0%,·
Cc1ccc(C)c(N2CCN(C(=O)Cn3cccc3)CC2)c1,i,?,10%,?,-22%,-1%
C[C@@]1(C(=O)O)NCCc2cc(O)c(O)cc21,·,11µM*,·,·,11µM*,·
COc1cccc(N(CC(=O)NC2CCCCC2)C(=O)CCC(=O)Nc2nc(C)cs2)c1,i,-30%,-11%,i,?,-17%
c1ccc2c(c1)CCN(C1=Nc3cccc4cccc1c34)C2,?,?,?,i,?,?
CC(C)C[C@H]1CN([C@@H](CC(C)C)CN2CCC[C@H]2CN2C(=O)C(=O)NC[C@@H]2Cc2ccc(O)cc2)C(=O)C(=O)N1CC1CCCCCC1,i,?,19%,?,?,9%
Cc1ccc(CNC(=O)CCCCn2c(=O)c3ccccc3n(Cc3c(C)cc(C)cc3C)c2=O)cc1,i,-1%,·,i,-10%,·
COc1ccc(-n2ncc3c(=O)n(CC(=O)NC(C)C)cnc32)cc1,i,3%,-2%,i,12%,7%
O=C(COc1ccc(Cl)cc1)OCc1cc(=O)n2nc(C3CCCCC3)sc2n1,?,-3%,·,i,-23%,·
